{"source": "paper PMC7862700", "about": "“An all-to-all approach to the identification of sequence-specific readers for epigenetic DNA modifications on cytosine”", "assay_in_all_cases": "DAPPL (digital affinity profiling via proximity ligation, sequencing); 10 mM Tris-HCl pH 7.5, 50 mM NaCl, 1 mM DTT, 4% glycerol, room temperature, 30 min; GST-TFs on glutathione beads, 16-mer random dsDNA library, 0.1% formaldehyde crosslink after washing; high values mean tight binding", "key": {"[1]": {"molecular_target": "HSF1 (Homo sapiens, UniProt Q00613 1-529)", "sequence (Q00613 whole entry, the tested form may be a part)": "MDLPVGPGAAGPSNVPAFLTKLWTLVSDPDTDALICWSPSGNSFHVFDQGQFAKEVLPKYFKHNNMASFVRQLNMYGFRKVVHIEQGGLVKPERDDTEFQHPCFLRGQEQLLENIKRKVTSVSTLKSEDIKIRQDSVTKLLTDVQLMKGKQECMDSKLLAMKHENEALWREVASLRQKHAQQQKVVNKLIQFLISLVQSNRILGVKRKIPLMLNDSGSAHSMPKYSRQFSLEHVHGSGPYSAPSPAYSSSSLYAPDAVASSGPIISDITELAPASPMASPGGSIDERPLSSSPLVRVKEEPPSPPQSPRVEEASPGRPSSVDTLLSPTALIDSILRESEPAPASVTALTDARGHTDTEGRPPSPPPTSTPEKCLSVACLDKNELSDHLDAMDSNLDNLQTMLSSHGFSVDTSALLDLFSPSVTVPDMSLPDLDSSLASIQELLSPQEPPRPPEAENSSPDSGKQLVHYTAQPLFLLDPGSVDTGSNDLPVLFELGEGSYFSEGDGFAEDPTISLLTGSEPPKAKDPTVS", "details": "protein: recombinant; tags: N-terminal GST; chain copies: 3; dsDNA, one strand shown", "procedure,_shortened": "(§1)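 Binding signal is each hexamer's read frequency for a factor divided by its frequency in the tag-only sample. The factors were GST-fused human transcription factors from yeast, captured on glutathione beads, DNA-barcoded and pooled with that sample. Pools were incubated with 200 nmole of a random double-stranded 16-mer DNA library in Tris/NaCl/DTT/glycerol buffer at room temperature for 30 min, then washed, crosslinked with 0.1% formaldehyde, proximity-ligated with BsaI/T4 ligase (1 h, 37 °C), PCR-amplified and sequenced on an Illumina NextSeq500.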"}, "[2]": {"molecular_target": "T1, ELK1 (Homo sapiens, UniProt P19419 1-428)", "T1 sequence": "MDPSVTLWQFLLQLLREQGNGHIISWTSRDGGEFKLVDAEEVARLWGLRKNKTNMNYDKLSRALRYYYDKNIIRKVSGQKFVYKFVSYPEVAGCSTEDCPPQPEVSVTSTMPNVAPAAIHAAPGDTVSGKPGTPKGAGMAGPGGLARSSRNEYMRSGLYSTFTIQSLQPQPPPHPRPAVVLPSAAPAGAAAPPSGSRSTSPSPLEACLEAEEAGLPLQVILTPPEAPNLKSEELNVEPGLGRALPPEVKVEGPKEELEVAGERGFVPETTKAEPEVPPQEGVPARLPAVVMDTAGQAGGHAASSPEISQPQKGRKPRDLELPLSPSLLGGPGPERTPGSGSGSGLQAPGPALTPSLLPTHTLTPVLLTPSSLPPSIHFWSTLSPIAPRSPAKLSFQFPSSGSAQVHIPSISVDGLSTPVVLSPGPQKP", "details": "protein: recombinant; tags: N-terminal GST; dsDNA, one strand shown", "procedure,_shortened": "as §1"}, "[3]": {"molecular_target": "ELF1 (Homo sapiens, UniProt P32519 1-619)", "sequence (P32519 whole entry)": "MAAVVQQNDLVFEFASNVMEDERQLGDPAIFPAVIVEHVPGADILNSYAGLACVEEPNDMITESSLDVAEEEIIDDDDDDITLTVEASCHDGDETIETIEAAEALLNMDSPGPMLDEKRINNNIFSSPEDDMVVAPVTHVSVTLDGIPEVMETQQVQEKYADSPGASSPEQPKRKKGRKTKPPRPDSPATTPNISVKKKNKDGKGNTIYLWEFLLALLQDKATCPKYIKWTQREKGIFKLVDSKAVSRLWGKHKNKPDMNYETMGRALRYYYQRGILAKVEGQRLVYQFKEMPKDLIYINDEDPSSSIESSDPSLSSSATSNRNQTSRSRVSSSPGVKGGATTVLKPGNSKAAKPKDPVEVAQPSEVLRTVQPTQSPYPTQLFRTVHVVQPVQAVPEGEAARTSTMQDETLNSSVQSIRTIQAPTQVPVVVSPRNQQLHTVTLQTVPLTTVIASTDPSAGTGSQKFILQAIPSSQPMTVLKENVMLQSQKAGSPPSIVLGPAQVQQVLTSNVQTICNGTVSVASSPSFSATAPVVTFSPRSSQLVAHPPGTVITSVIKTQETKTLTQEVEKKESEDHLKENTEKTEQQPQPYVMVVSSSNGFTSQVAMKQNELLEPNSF", "details": "protein: recombinant; tags: N-terminal GST; dsDNA, one strand shown", "procedure,_shortened": "as §1"}, "[4]": {"molecular_target": "SPIB (Homo sapiens, UniProt Q01892 1-262)", "sequence (Q01892 whole entry)": "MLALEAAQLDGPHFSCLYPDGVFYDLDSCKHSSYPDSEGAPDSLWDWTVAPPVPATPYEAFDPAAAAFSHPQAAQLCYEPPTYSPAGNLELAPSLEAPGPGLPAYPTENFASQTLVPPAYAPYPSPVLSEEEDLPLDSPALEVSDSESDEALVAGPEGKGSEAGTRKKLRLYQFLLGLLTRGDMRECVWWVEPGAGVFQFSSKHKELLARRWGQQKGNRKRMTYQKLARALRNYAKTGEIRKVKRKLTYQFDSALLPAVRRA", "details": "protein: recombinant; tags: N-terminal GST; dsDNA, one strand shown", "procedure,_shortened": "as §1"}, "[5]": {"molecular_target": "T2, ELK3 (Homo sapiens, UniProt P41970 1-407)", "T2 sequence": "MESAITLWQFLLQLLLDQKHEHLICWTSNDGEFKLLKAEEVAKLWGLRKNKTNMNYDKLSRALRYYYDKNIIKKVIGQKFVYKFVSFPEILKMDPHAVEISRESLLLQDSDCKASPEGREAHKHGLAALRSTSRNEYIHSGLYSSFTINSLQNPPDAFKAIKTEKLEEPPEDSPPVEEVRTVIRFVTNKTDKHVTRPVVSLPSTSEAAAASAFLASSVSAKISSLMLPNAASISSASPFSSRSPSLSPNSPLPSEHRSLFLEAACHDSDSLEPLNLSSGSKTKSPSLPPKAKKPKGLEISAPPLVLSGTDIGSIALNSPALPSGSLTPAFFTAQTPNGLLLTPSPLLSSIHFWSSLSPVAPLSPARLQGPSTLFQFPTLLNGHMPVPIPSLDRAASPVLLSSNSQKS", "details": "protein: recombinant; tags: N-terminal GST; dsDNA, one strand shown", "procedure,_shortened": "as §1"}, "[6]": {"molecular_target": "T3, SPIC (Homo sapiens, UniProt Q8N5J4 1-248)", "T3 sequence": "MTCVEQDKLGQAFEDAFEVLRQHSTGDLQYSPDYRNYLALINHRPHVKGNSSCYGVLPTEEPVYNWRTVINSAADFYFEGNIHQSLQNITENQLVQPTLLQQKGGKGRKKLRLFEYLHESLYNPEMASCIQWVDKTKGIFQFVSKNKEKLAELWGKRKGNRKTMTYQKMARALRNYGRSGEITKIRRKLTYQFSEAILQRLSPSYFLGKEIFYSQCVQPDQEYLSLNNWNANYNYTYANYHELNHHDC", "details": "protein: recombinant; tags: N-terminal GST; dsDNA, one strand shown", "procedure,_shortened": "as §1"}, "[7]": {"molecular_target": "ELF4 (Homo sapiens, UniProt Q99607 1-663)", "sequence (Q99607 whole entry)": "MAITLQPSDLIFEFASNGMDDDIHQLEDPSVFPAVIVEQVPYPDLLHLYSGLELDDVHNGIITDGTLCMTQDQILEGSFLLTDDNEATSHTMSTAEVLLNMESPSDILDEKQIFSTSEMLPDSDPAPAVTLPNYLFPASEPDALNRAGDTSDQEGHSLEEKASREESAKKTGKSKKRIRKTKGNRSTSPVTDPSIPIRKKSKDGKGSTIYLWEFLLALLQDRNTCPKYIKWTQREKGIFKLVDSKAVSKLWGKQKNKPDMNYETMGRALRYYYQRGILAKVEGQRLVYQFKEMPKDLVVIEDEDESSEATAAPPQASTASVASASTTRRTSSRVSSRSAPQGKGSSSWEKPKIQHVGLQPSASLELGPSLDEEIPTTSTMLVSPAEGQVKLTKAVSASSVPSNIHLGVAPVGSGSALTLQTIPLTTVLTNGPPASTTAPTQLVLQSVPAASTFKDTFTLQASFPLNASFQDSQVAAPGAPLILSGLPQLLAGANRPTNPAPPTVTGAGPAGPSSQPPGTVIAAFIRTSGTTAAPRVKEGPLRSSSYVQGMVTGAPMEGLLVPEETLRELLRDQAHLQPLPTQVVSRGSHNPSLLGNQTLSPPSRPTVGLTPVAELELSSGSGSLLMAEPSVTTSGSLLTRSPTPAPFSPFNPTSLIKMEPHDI", "details": "protein: recombinant; tags: N-terminal GST; dsDNA, one strand shown", "procedure,_shortened": "as §1"}, "[8]": {"molecular_target": "T4, ETV2 (Homo sapiens, UniProt O00321 1-342)", "T4 sequence": "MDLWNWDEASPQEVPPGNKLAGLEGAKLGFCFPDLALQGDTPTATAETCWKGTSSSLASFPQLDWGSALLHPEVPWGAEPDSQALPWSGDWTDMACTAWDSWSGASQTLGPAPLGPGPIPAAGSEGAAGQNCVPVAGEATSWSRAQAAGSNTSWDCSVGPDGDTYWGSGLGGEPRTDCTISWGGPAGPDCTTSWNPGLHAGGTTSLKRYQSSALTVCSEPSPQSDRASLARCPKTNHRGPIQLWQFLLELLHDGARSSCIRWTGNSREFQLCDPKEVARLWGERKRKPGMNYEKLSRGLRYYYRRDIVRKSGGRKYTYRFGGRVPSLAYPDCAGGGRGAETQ", "details": "protein: recombinant; tags: N-terminal GST; dsDNA, one strand shown", "procedure,_shortened": "as §1"}, "[9]": {"molecular_target": "T5, ELF3 (Homo sapiens, UniProt P78545 1-371)", "T5 sequence": "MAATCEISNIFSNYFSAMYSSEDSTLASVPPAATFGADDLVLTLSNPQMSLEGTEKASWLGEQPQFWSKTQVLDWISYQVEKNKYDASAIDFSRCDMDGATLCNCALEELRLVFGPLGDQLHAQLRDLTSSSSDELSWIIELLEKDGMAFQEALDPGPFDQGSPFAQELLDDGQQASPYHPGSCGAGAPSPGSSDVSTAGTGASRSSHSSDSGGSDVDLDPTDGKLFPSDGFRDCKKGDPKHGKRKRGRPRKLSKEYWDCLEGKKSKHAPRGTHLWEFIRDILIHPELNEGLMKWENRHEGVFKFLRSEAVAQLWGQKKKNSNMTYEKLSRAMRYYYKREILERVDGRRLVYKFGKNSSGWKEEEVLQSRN", "details": "protein: recombinant; tags: N-terminal GST; dsDNA, one strand shown", "procedure,_shortened": "as §1"}, "[10]": {"molecular_target": "T6, ERF (Homo sapiens, UniProt P50548 1-548)", "T6 sequence": "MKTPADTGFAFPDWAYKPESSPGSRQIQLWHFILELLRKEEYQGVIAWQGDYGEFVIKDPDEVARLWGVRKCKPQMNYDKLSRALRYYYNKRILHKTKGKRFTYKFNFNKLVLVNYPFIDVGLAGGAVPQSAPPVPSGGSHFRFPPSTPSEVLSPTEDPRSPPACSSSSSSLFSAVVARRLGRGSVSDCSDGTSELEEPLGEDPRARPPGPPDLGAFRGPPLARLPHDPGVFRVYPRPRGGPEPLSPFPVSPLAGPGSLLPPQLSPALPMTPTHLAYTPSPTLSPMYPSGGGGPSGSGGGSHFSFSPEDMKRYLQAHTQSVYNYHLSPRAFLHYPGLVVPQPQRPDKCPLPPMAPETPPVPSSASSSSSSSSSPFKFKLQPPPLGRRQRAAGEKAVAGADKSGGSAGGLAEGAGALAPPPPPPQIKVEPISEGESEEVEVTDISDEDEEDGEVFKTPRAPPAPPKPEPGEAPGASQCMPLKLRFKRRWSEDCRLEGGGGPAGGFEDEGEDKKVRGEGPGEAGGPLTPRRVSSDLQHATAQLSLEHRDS", "details": "protein: recombinant; tags: N-terminal GST; dsDNA, one strand shown", "procedure,_shortened": "as §1"}, "[11]": {"molecular_target": "T7, ETV3L (Homo sapiens, UniProt Q6ZN32 1-361)", "T7 sequence": "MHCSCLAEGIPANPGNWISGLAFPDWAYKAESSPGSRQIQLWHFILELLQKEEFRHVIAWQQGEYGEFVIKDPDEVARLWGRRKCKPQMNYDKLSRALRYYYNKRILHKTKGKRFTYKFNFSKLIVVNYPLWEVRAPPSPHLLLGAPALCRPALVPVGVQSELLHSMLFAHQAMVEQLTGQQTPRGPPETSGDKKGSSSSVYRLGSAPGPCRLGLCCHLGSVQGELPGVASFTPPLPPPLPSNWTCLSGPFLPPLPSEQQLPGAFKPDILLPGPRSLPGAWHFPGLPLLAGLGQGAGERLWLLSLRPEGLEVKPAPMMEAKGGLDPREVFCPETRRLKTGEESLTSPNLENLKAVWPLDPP", "details": "protein: recombinant; tags: N-terminal GST; dsDNA, one strand shown", "procedure,_shortened": "as §1"}, "[12]": {"molecular_target": "T8, ETS2 (Homo sapiens, UniProt P15036 1-469)", "T8 sequence": "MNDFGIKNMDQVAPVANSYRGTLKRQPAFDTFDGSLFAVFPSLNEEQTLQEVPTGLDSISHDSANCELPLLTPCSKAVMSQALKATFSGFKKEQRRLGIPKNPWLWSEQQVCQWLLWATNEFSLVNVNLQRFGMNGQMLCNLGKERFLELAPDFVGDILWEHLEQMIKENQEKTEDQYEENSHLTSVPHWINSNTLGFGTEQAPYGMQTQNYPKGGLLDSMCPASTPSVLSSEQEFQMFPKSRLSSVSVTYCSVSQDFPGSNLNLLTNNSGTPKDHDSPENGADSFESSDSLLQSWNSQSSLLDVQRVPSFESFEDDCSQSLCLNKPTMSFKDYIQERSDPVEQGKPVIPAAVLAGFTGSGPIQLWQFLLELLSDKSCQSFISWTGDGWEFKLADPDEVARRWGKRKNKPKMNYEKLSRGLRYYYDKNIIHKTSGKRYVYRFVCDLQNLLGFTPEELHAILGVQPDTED", "details": "protein: recombinant; tags: N-terminal GST; dsDNA, one strand shown", "procedure,_shortened": "as §1"}}, "data": [{"sequence": "GATCGA", "values": [{"measurement": "binding signal", "setting": "[1]", "value": "1.07 fold enrichment (6-mer frequency, TF over GST control)"}]}, {"sequence": "GAAGGT", "values": [{"measurement": "binding signal", "setting": "[1]", "value": "1.14 fold enrichment (6-mer frequency, TF over GST control)"}]}, {"sequence": "AACCGA", "values": [{"measurement": "binding signal", "setting": "[2]", "value": "1.02 fold enrichment (6-mer frequency, TF over GST control)"}, {"measurement": "binding signal", "setting": "[3]", "value": "1.04 fold enrichment (6-mer frequency, TF over GST control)"}, {"measurement": "binding signal", "setting": "[4]", "value": "1.03 fold enrichment (6-mer frequency, TF over GST control)"}, {"measurement": "binding signal", "setting": "[5]", "value": "1.01 fold enrichment (6-mer frequency, TF over GST control)"}, {"measurement": "binding signal", "setting": "[1]", "value": "1.04 fold enrichment (6-mer frequency, TF over GST control)"}, {"measurement": "binding signal", "setting": "[6]", "value": "1.09 fold enrichment (6-mer frequency, TF over GST control)"}, {"measurement": "binding signal", "setting": "[7]", "value": "1.02 fold enrichment (6-mer frequency, TF over GST control)"}, {"measurement": "binding signal", "setting": "[8]", "value": "1.13 fold enrichment (6-mer frequency, TF over GST control)"}, {"measurement": "binding signal", "setting": "[9]", "value": "1.04 fold enrichment (6-mer frequency, TF over GST control)"}, {"measurement": "binding signal", "setting": "[10]", "value": "1 fold enrichment (6-mer frequency, TF over GST control)"}, {"measurement": "binding signal", "setting": "[11]", "value": "1.07 fold enrichment (6-mer frequency, TF over GST control)"}, {"measurement": "binding signal", "setting": "[12]", "value": "1.03 fold enrichment (6-mer frequency, TF over GST control)"}]}, {"sequence": "TCGCGA", "values": [{"measurement": "binding signal", "setting": "[1]", "value": "1.59 fold enrichment (6-mer frequency, TF over GST control)"}]}]}
